# Rows were chosen to be rich in hits. Some 0.9% of all compounds tested hit in one or more screens of this group.
# SRC3 TRFRET art: TR-FRET detection interference compounds, artefact control for PPARgamma SRC-3 recruitment agonists, biochemical, TR-FRET ratio; 99,000 tested, 0.39% active; TR-FRET artefact counter-screen, PPARgamma/SRC-3 format; hits give high values; TR-FRET ratio at 8 µM; AID 1048, 2008
# PPARg SRC-2 ag: agonists of PPARg-SRC-2 recruitment, primary screen, biochemical, HTS; 200,000 tested, 0.34% active; activation, % at 8 µM; PPARgamma LBD-SRC-2 recruitment; in the data active = activation above about 22%;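 note: 0% = vehicle and 100% = reference agonist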
# Target sequence (P37231 whole entry, looked up, the tested form may be a part): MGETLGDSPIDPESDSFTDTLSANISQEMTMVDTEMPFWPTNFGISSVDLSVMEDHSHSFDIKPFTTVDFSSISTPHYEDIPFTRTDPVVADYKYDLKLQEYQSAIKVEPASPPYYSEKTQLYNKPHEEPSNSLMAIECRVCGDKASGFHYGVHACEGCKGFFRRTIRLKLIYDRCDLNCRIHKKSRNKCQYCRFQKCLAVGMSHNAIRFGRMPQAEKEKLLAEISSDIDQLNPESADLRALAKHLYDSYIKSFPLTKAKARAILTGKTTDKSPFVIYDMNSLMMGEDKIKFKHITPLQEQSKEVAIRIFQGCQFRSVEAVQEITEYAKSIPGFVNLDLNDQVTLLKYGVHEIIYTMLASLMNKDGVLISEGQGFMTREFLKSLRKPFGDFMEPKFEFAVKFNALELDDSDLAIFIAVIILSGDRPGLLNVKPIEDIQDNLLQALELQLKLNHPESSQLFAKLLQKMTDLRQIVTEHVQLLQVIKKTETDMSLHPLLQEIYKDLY
# SRC1 TRFRET art: TR-FRET detection interference compounds, primary screen, artefact control for PPARgamma SRC-1 recruitment agonists, biochemical, TR-FRET emission ratio; TR-FRET detection artefact counter-screen; hits give high values; 99,000 tested, 0.34% active; TR-FRET ratio at 8 µM; in the data active = TR-FRET ratio above about 2300
# PPARg SRC-1 ag: PPARgamma agonists recruiting SRC-1 coactivator, primary screen, biochemical. Peroxisome proliferator-activated receptor gamma (Homo sapiens), P37231. PPARgamma-SRC-1 coactivator recruitment biochemical assay. activation, % at 8 µM. 200,000 tested, 0.41% active; in the data active = activation above about 19%;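 note: 0% = DMSO and 100% = reference agonist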
# TR-FRET SRC-2 ct: TR-FRET signal artefacts, primary screen, artefact control for PPARgamma SRC-2 agonist project, biochemical. TR-FRET artefact counter-screen; hits give high values. TR-FRET ratio at 8 µM. 200,000 tested, 0.4% active. AID 1049, 2008
# PPARg SRC3 recr: PPARgamma agonists recruiting SRC-3 coactivator, primary screen, biochemical; biochemical PPARgamma/SRC-3 coactivator recruitment assay; activation, % at 8 µM; 200,000 tested, 0.26% active; AID 731, 2007; in the data active = activation above about 23%;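 note: 0% = DMSO and 100% = reference agonist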
# * hit, by the source's call; . = no result shown; + = active, no number. Cut-off read from the data, not from the text of the source, unless noted: active = TR-FRET ratio above about 2000; inactive = the rest.
SMILES,SRC3 TRFRET art,PPARg SRC-2 ag,SRC1 TRFRET art,PPARg SRC-1 ag,TR-FRET SRC-2 ct,PPARg SRC3 recr
CC(=O)Nc1cccc(NC(=O)c2cc(-c3cccnc3)nc3ccc(Br)cc23)c1,.,-5,.,-7,1508,-12
CSC1=NC2(CC(c3ccccc3)Oc3cc(O)ccc32)CC(C)(C)N1 (stereo not drawn),.,12,.,4,1633,29*
Cc1cc(Br)ccc1S(=O)(=O)n1ccnc1C,1545,2,1952,6,1363,-1
Cc1cc(NC(=O)/C=C/c2ccccc2)c(C(C)C)cc1O,1349,-3,1657,2,1385,-2
CCN(CC)S(=O)(=O)c1ccc(C(=O)NC(=S)N(CCC#N)Cc2cccnc2)cc1,1647,-1,1834,8,1270,8
Cc1sc2nc3c(SC(C)C(=O)O)cc(C(=O)c4ccccc4O)cn3c(=O)c2c1C (stereo not drawn),1694,-9,1751,4,1417,33*
N=c1ncn(Cc2ccccc2)c2nc(SCCOc3ccccc3)[nH]c12,1678,1,1768,1,1685,2
N#CC1=C2SCN(c3ccccc3)CN2C(=O)CC1c1cccs1 (stereo not drawn),.,19,.,7,2021*,18
CC(C)CCOc1ccc(C(=O)N2CCCC2C(=O)O)cc1 (stereo not drawn),1431,1,1788,-1,1524,1
O=C(COC(=O)c1ccccc1O)Nc1ncc(Cl)cc1Cl,1607,9,2036,4,1547,0
CC(C)CNS(=O)(=O)c1cc(C(=O)OCC(=O)c2ccc3c(c2)OCCO3)c(Cl)cc1Cl,2107*,-3,2142,-1,1804,-2
COc1ccc(CN(Cc2cc3cccc(C)c3n3nnnc23)C(=O)N2CCOCC2)cc1,1522,10,1832,-3,1640,4
CCCCOC(=O)CCNc1n[nH]c(=O)[nH]c1=O,1615,-1,1708,1,1395,-4
N#Cc1c(SCC(N)=O)nc2c(c1-c1ccc(OCc3ccccc3)cc1)CCCC2,.,9,.,63*,1578,71*
O=C(Nc1ccc(F)cc1F)c1csc(-c2cccs2)n1,1765,10,1858,5,2010*,6
CC(C)(C)C1CCc2c(sc(NC(=O)c3cccs3)c2C(N)=O)C1 (stereo not drawn),.,24*,.,9,1713,8
COc1cccc(-c2ccc(C#N)c(SCC(=O)NCCc3cccc(Cl)c3)n2)c1,.,21,.,11,1982*,17
CCOC(=O)Cn1c(=NC(=O)c2sc3ccccc3c2Cl)sc2cc(S(N)(=O)=O)ccc21,5980*,5,1761,10,1690,+
CCc1nc(SCC(=O)Nc2nnc(CC(C)C)s2)n[nH]1,1462,9,1764,0,1721,4
O=C(COC(=O)c1cc(-c2cccc(Br)c2)nc2ccccc12)NCC1CCCO1 (stereo not drawn),1524,2,1864,-6,1589,3
CCc1cccc(C)c1NC(=O)C1CCN(C(=O)c2ccc([N+](=O)[O-])cc2)CC1,1727,-1,1858,1,1486,2
Cc1ccc(S(=O)(=O)N2CCCN(c3nc4cc(C)ccc4cc3C#N)CC2)cc1,.,-5,.,-4,3009*,11
CCOC(=O)C1C(=O)NC(SC)=C(C#N)C1c1ccccc1F (stereo not drawn),1639,5,1865,10,1568,1
NS(=O)(=O)c1ccc(NC(=S)NCc2ccc(Cl)cc2)cc1,.,4,.,-3,1569,30*
Fc1ccc(C2CC(c3cccs3)=NN2C(=S)Nc2ccccc2)cc1 (stereo not drawn),1821,14,2336*,10,1687,4
Cc1nc(SCC(=O)OCc2ccccc2)c(C#N)c(-c2ccccc2)c1C(=O)Nc1ccccc1,.,-2,.,3,2287*,11
CC(C)COC(=O)C(C)Nc1n[nH]c(=S)[nH]c1=O (stereo not drawn),1932,10,2031,8,1786,5
CC1(C)Cc2c(C#N)c(SCC(=O)c3ccccc3)nc(N3CCOCC3)c2CO1,.,60*,.,2,3056*,-9

# Source: PubChem BioAssay
